PMC5540273 (PLoS ONE, 2017)

Experiments:
Conditions in all cases: concentration: 1 μM, replicates: in singlicate; n = 1
MLK1 = system: T1, MLK1
T1 construct: gene MAP3K9

MLK2 = system: MLK2
MLK3 = system: MLK3
MRCKA = system: MRCKA
MRCKB = system: T2, MRCKB
T2 construct: gene CDC42BPB

MST1R = system: MST1R
MST1 = system: T3, MST1
T3 construct: gene STK4

MST2 = system: T4, MST2
T4 construct: gene STK3

MST3 = system: T5, MST3
T5 construct: gene STK24

MST4 = system: MST4
MTOR = system: MTOR
MUSK = system: MUSK
MYLK2 = system: MYLK2
MYLK4 = system: MYLK4
MYLK = system: MYLK
MYO3A = system: MYO3A
MYO3B = system: MYO3B
NDR1 = system: T6, NDR1
T6 construct: gene STK38

NDR2 = system: NDR2
NEK10 = system: NEK10
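Further: KINOMEscan kinase panel screen.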

Compound | %Inh (MLK1) [%] | %Inh (MLK2) [%] | %Inh (MLK3) [%] | %Inh (MRCKA) [%] | %Inh (MRCKB) [%] | %Inh (MST1R) [%] | %Inh (MST1) [%] | %Inh (MST2) [%] | %Inh (MST3) [%] | %Inh (MST4) [%] | %Inh (MTOR) [%] | %Inh (MUSK) [%] | %Inh (MYLK2) [%] | %Inh (MYLK4) [%] | %Inh (MYLK) [%] | %Inh (MYO3A) [%] | %Inh (MYO3B) [%] | %Inh (NDR1) [%] | %Inh (NDR2) [%] | %Inh (NEK10) [%]
Nc1ncnc2scc(-c3ccc(NC(=O)Cc4cc(F)ccc4F)cc3)c12.O=C(O)C(F)(F)F [SB-731254-M] | 0 | 28 | 34 | 0 | 4 | 20 | 42 | 0 | 30 | 24 | 0 | 2 | 38 | 72 | 8 | 29 | 0 | 12 | 25 | 0
Cc1ccc(O)cc1Nc1ccnc2ccc(C(C)(C)C)cc12 [GW856805] | 11 | 19 | 19 | 0 | 0 | 0 | 0 | 28 | 12 | 36 | 0 | 27 | 5 | 13 | 25 | 13 | 6 | 18 | 23 | 27
O=C(Nc1n[nH]c2nc(-c3cccc(O)c3)ccc12)C1CC1 [SB-711805] | 0 | 13 | 3 | 0 | 0 | 0 | 0 | 0 | 0 | 0 | 0 | 0 | 97.2 | 13 | 98.4 | 18 | 0 | 0 | 0 | 0
Cc1ccccc1CC(=O)N1CCc2cc(-c3cn(C)c4ncnc(N)c34)ccc21 [GSK2603346] | 7 | 0 | 18 | 0 | 0 | 46 | 97 | 0 | 46 | 54 | 30 | 5 | 85 | 0 | 9 | 100 | 0 | 0 | 0 | 0
CC(C)c1nc(-c2ccc(F)c(NS(=O)(=O)c3c(F)cccc3F)c2)c(-c2ccnc(Nc3ccc(N4CCOCC4)nc3)n2)s1 [GSK1804250] | 52 | 8 | 52 | 4 | 0 | 46 | 17 | 3 | 23 | 23 | 32 | 8 | 2 | 1 | 7 | 51 | 54 | 23 | 0 | 7
CS(=O)(=O)c1cccc(CNc2nc(Nc3ccc4c(c3)CCC(=O)N4)ncc2C(F)(F)F)c1 | 99.7 | 93.9 | 96.4 | 0 | 0 | 1 | 0 | 11 | 0 | 25 | 62 | 12 | 16 | 0 | 7 | 0 | 0 | 58 | 0 | 0
COc1cccc(C2=C(Nc3cccc(O)c3)C(=O)NC2=O)c1 [SB-390771] | 21 | 0 | 4 | 18 | 0 | 0 | 13 | 12 | 0 | 7 | 38 | 0 | 0 | 6 | 27 | 17 | 0 | 18 | 0 | 67
CN(c1ccc(NC(=O)N2CCN(CCCN3CCOCC3)CC2)cc1)c1ccnc(Nc2ccc(CS(C)(=O)=O)cc2)n1.Cl [GW830899] | 13 | 29 | 1 | 19 | 15 | 0 | 0 | 0 | 0 | 0 | 0 | 12 | 9 | 1 | 0 | 0 | 0 | 3 | 0 | 0
Cn1cc(-c2ccc3c(c2)CCN3C(=O)Cc2cc(F)cc(C(F)(F)F)c2)c2c(N)ncnc21 [GSK2635225] | 78 | 42 | 72 | 5 | 0 | 19 | 39 | 10 | 0 | 0 | 35 | 28 | 27 | 1 | 12 | 42 | 0 | 25 | 13 | 6
CN(C)CCNS(=O)(=O)c1ccc(-c2ccnc3[nH]ccc23)cc1 [GSK977620] | 3 | 24 | 0 | 4 | 46 | 27 | 17 | 9 | 0 | 0 | 17 | 23 | 35 | 99.5 | 28 | 0 | 0 | 29 | 15 | 17
Cn1cc(-c2ccc3c(c2)CCN3C(=O)Cc2cc(F)cc(F)c2F)c2c(N)ncnc21 [GSK2634140] | 38 | 0 | 54 | 0 | 0 | 43 | 85 | 42 | 4 | 0 | 15 | 28 | 82 | 0 | 11 | 38 | 1 | 0 | 0 | 10
Cc1ccc(NC(=O)c2ccc(Cl)c(Cl)c2)cc1-c1ccc(C(=O)Nc2ccncc2)cc1 [GSK1398460] | 7 | 16 | 20 | 25 | 32 | 31 | 8 | 0 | 6 | 0 | 0 | 6 | 0 | 5 | 27 | 0 | 0 | 14 | 0 | 0
NCCC(NC(=O)c1cc(Br)c(-c2ccnc3[nH]ccc23)s1)c1ccccc1.O=C(O)C(F)(F)F.O=C(O)C(F)(F)F (stereo not drawn) [GSK1307810] | 0 | 0 | 0 | 86 | 99.1 | 29 | 0 | 4 | 11 | 23 | 12 | 11 | 8 | 99.9 | 34 | 0 | 0 | 96.7 | 96.7 | 9
CNc1nccc(-c2ccc3c(N)n[nH]c3c2)n1 [GSK2206003] | 4 | 0 | 10 | 0 | 0 | 10 | 30 | 0 | 13 | 0 | 11 | 3 | 60 | 97.1 | 68 | 53 | 0 | 24 | 9 | 29
Cc1cc(-c2c(-c3ccc(F)cc3)ncn2CCCN2CCOCC2)nc(N)n1 [SB-222517] | 5 | 49 | 0 | 0 | 20 | 18 | 13 | 20 | 5 | 1 | 0 | 14 | 1 | 14 | 17 | 17 | 30 | 43 | 14 | 16
CC(=O)Nc1cn2nc(Oc3cccc(NC(=O)c4cccc(C(F)(F)F)c4)c3)ccc2n1 | 2 | 23 | 6 | 7 | 0 | 0 | 27 | 0 | 1 | 0 | 11 | 21 | 0 | 3 | 44 | 5 | 9 | 8 | 0 | 0
Cc1ccc(NC(=O)c2cccc(N3CCCCC3)c2)cc1-c1ccc(C(=O)NCC2CC2)cc1 [GSK1917008] | 0 | 17 | 12 | 17 | 0 | 37 | 13 | 34 | 13 | 1 | 14 | 1 | 9 | 9 | 17 | 0 | 12 | 0 | 0 | 0
COc1cccc(CC(=O)N2CCc3cc(-c4cn(C)c5ncnc(N)c45)ccc32)c1 [GSK2608899] | 32 | 41 | 20 | 2 | 0 | 45 | 98.8 | 100 | 31 | 27 | 8 | 27 | 64 | 7 | 20 | 38 | 18 | 22 | 0 | 7
